Hit rate of the full screen: of about 200,000 compounds, about 700 (0.35%) were called active. Only a selection was taken, and actives are over-represented in it overall. A number with no mark means an inactive call.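 Rule for the calls: active = inhibition above a set limit, the mean inhibition across all tested compounds plus 3 SD (cut at about 34% in these data); inactive = the rest.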

A short description of the test: blockers of IFN-gamma driven STAT1 reporter – cell-based, HTS, luciferase reporter, primary screen (AID 920).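 Note: 0% = IFN-gamma with DMSO and 100% = IFN-gamma with 300 µM nifuroxazide.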 Conditions: NIH 3T3 STAT1-luciferase reporter, luminescence, at 5.5 µM, hits give high values.
As for `COCCn1c(C)cc(C2=NNC(=Nc3ccc(F)cc3)SC2)c1C`, the inhibition is -36.4%.
As for `COc1ccc(OCc2cccc(C(=O)N3CCCC3)c2)cc1`, the figure is 17.5%; as for `O=C(C1CCN(C2CCN(Cc3ccc4cc(F)ccc4n3)CC2)CC1)N1CCCC1`, 2.2%.
On to `Cc1cccc(N2CCN(c3ccc(NC(=O)/C=C\C(=O)O)cc3)CC2)c1`, for which the inhibition was 1.29%.
Next, `CCN(CC)S(=O)(=O)c1ccc(C)c(NC(=O)COc2ccc(Br)cc2Cl)c1`: 0.32%; `O=C(CCl)N(Cc1cccc([N+](=O)[O-])c1)c1cccc(Cl)c1`: 60.4% (active); `COc1cccc(-c2nn(-c3ccccc3)cc2/C=C(\C#N)C(=O)NCCCn2ccnc2)c1`: -6.77%.
As to `CC1=C(C)CC(C(=O)NC(C)CCc2ccccc2)C(C(=O)O)C1` (centres undefined), the inhibition was -0.81%.
As for `O=C(c1cn(-c2ccccc2)nc1-c1cc2ccccc2oc1=O)N1CCOCC1`, the figure is 2.66%.
As for `Cn1c(NC(=O)c2ccc3c(c2)OCO3)cc(=O)n(C)c1=O`, the inhibition was 0.99%.
As for `O=C(Nc1ccccc1N1CCN(C(=O)c2ccccc2)CC1)c1ccc2c(c1)OCO2`, the figure is 2.21%; as for `CCCCCC(=O)Nc1ccc2oc(-c3ccncc3)nc2c1`, -3.9%.
Regarding `C=CCN1C(=O)C(Cc2ccc(OCC)cc2)SC1=Nc1ccc(C(=O)O)cc1` (centres undefined), the inhibition is 11.1%.
As for `Cc1ccc(C(=O)Cn2cccn2)cc1`, the inhibition is -6.86%.
For the compound `CCc1ccc2c(c1)C(c1ccc([N+](=O)[O-])cc1)=NNC(c1ccccc1)=N2`, the inhibition is 5.38%.
Next, `CCc1[nH]nc(C(=O)N2CCCC(CNS(=O)(=O)c3cccs3)C2)c1C` (centres undefined): 0.5%.
Consider `Cc1ccc(-c2cn3cc([N+](=O)[O-])ccc3n2)cc1`, for which the inhibition is -37.1%.
Next, `CCn1c2ccccc2c2cc(NC(=O)COC(=O)c3cc(S(=O)(=O)N4CCCCC4)ccc3Cl)ccc21`: 5.58%.
As for `Cc1noc(C)c1/C=N/Nc1ccc2ccccc2n1`, the inhibition was -64.7%.
As for `Cc1cccc(OCCNC(=S)NC(=O)c2cccnc2)c1`, the inhibition is -6.17%.
On to `CCOC(=O)C(C)Sc1nc2ccccc2c(=O)n1CC1CCCCC1` (centres undefined), for which the inhibition was 2.46%.
Next, `CN(CC(=O)Nc1cccc(F)c1)CC(=O)Nc1cccc([N+](=O)[O-])c1`: 9.08%; `CC(=O)c1ccc(-c2nnc(CCC(=O)N(C)Cc3cnc4ccccn34)o2)s1`: 0.17%.
As for `O=c1oc2ccccc2cc1-c1cn(-c2ccccc2)c(=S)[nH]1`, the inhibition is 76.9% (active).
As for `Cc1ccc(CN2C(=O)N/C(=C/c3cc(C)n(-c4ccccn4)c3C)C2=O)cc1`, the figure is -13.2%; as for `COc1ccccc1C(=O)NNC(=O)c1ccc(NC(=O)c2ccccc2)cc1`, 3.37%.
As for `CCOC(=O)N1CCN(C(=O)C2CCN(Cc3ccc(OC)cc3OC)CC2)CC1`, the figure is 5.92%; as for `O=C(COc1ccccc1)Nc1ccc(N2CCN(C(=O)c3cccs3)CC2)cc1`, -5.48%; as for `CCOc1cc(C)c(Cl)cc1S(=O)(=O)n1nnc2ccccc21`, 42.2% (active).
`CC(C)(C)c1ccc(Oc2ccc(N)cc2)cc1`: the inhibition was 64.1% (active).
With `COc1ccc2nc(Nc3nc4cc5c(cc4s3)OCCO5)sc2c1`, the inhibition is -15.9%.
As for `CCOC(=O)C1(CCOc2ccccc2)CCN(C(=O)c2cncs2)CC1`, the inhibition is -0.02%.
As for `O=C(COC(=O)CCc1ccc(S(=O)(=O)N2CCOCC2)cc1)Nc1cccc(Cl)c1`, the figure is -8.09%; as for `C=CCn1c(CCc2ccc(OC(C)C)cc2)n[nH]c1=S`, -6.91%.
Next, `CCc1cc2c(N3CCN(c4nnc(CC)s4)CC3)ncnc2s1`: 51.2% (active).
Take `NC(N)=NCCCc1cn(CC(=O)N2CCNCC2)nn1`: the inhibition was 3.04%.
Turning to `O=C(CC(O)(C(F)(F)F)C(F)(F)F)Nc1ccc(Cl)c(Cl)c1`, the inhibition is 48.3% (active).
Consider `COc1ccc(CC(=O)Nc2cc(S(=O)(=O)N3CCCCC3)ccc2N2CCN(C)CC2)cc1`, for which the inhibition was 1.82%.
Next, `Cn1cccc1-c1nc2ccccc2n1C`: -1.19%; `CCc1ccc2oc(-c3ccc(N)cc3)nc2c1`: 34.5% (active).
As to `COc1ccc(-c2noc(-c3ccc(C)cc3)n2)cc1`, the inhibition is -36.1%.
Next, `CCc1ccc(-c2nn(-c3ccccc3)cc2CSC(=N)N)cc1`: -3.6%.
Consider `O=C(CSc1nc2ccc([N+](=O)[O-])cc2[nH]1)c1ccc(Cl)cc1`, for which the inhibition was -9.84%.
Consider `COc1cc(SC)ccc1C(=O)Nc1cc(C)ccn1`, for which the inhibition is -2.53%.
As for `CCOC(=O)C1(Cc2ccc(Cl)cc2)CCN(C(=O)C2=NNC(=O)CC2)CC1`, the figure is 2.27%.
On to `C#CCOCCOCCOCCNc1nc(N2CCN(C(=O)[C@H](C(C)C)n3cc(CCO)nn3)CC2)nc(N2CCN(C(=O)[C@H]([C@@H](C)CC)n3cc(CCCN=C(N)N)nn3)CC2)n1`, for which the inhibition is -0.51%.
`Cc1cc(C)n(CCNC(=O)CC2C(=O)NCCN2Cc2ccc(C)o2)n1` (centres undefined): the inhibition is 4.76%.
Next, `Cc1cccc(NS(=O)(=O)c2ccc(C)c(C(N)=O)c2)c1`: 14%; `O=C1C2C3C=CC(C4CC34)C2C(=O)N1c1nccs1` (centres undefined): 3.92%; `O=C(O)c1ccc(N/N=C/c2ccc3ncccc3c2)cc1`: 37.4% (active).
Turning to `CSC(=S)N/N=C/c1c[nH]c2ccccc12`, the inhibition was -6.4%.
As for `CCNc1ccc(C(=O)OCC(=O)N2c3ccccc3NC(=O)C2(C)C)cc1[N+](=O)[O-]`, the figure is 4.43%.
Consider `COc1cccc(-c2nc3cc(C)ccc3o2)c1`, for which the inhibition was -6.24%.
Next, `Cc1cc(C(=O)Cn2cnc3cc([N+](=O)[O-])ccc3c2=O)c(C)n1CC1CCCO1` (centres undefined): -2.94%.
Take `CCCN1C(=O)C(Cc2nc3ccccc3c(=O)n2-c2ccccc2)c2cc(C)ccc21` (centres undefined): the inhibition is 6.11%.
As for `COc1ccc(C2CC(c3cccs3)=NN2C(=O)CSc2nncs2)cc1OC` (centres undefined), the figure is 17%.
Next, `COc1ccc([C@H]2[C@H](C(C)=O)N3N=Cc4ccccc4C3C23C(=O)OC(C)(C)OC3=O)cc1` (some centres undefined): -13.7%; `Cc1ccc(-c2cn3cc(C)ccc3n2)cc1`: 94.3% (active); `COc1ccc(C(=O)Nc2ccc3c(c2)OCO3)cc1OC`: -0.74%.
In the case of `COc1ccc(C(=O)Nc2ccccc2C(=O)N/N=C/c2ccc(O)c(OC)c2)cc1`, the inhibition was 99.9% (active).
Next, `O=c1c2ccccc2nc2n1C1(CCCCC1)Cc1ccccc1-2`: -5.21%; `COc1ccc(/C=N/NC(=O)c2ccccc2)cc1OS(=O)(=O)c1ccccc1`: 6.31%; `C/C(=N/OC(=O)c1cccc(C(F)(F)F)c1)c1cnccn1`: -6.55%.
For the compound `CCOc1c(Cl)cc(/C=N/O)cc1OC`, the inhibition was 5.54%.
On to `C=CCn1c(C)cc(C2=NNC(=NCC)SC2)c1C`, for which the inhibition is 94.7% (active).
As to `c1ccc(C2CNCc3c2ccc2ccccc32)cc1` (centres undefined), the inhibition was 14.8%.
Consider `O=C(NNC(=O)C1CCN(c2ncccn2)CC1)c1ccccc1`, for which the inhibition is -0.55%.
As for `COc1ccc(CCNC(=O)COC(=O)/C=C/c2cccs2)cc1OC`, the figure is 9.78%; as for `CCC1CCCCN1CCCNC(=O)c1cc2c(Cl)nc3ccccc3c2s1` (centres undefined), -24.2%.
For the compound `COc1ccc(CCC(=O)OCC(=O)Nc2ccc(C)c(S(=O)(=O)N(C)C)c2)cc1`, the inhibition was 1.53%.
Next, `Brc1ccc(-c2csc(N/N=C/c3ccc4c(c3)OCO4)n2)cc1`: -12.1%; `Cn1c(N)c(C(=O)COC(=O)/C=C/c2ccc(OC(F)F)cc2)c(=O)n(C)c1=O`: 5.58%; `Cc1nc2ccc(NC(=S)N3CCC(C)CC3)cc2nc1C`: -19.9%.
Regarding `O=C(c1cccc([N+](=O)[O-])c1)N1CCN(C(=O)c2ccco2)CC1`, the inhibition is 1.07%.
As for `Cc1cc(N2CCN(Cc3ccc4c(c3)OCO4)CC2)n2ncnc2n1`, the inhibition is 6.31%.
Next, `O=C(CSC(=S)N1CCOCC1)c1ccccc1`: -27.1%; `Cn1c(=O)n(C)c2cc(C(=O)Nc3ccc4c(c3)OCO4)ccc21`: 35.6% (active); `COc1cc2c(C(=O)N3CCN(C)CC3)c(CSc3ccccc3)n(C)c2cc1Br`: 10.4%.
Take `COC(=O)C1=CN(Cc2ccc(OC)c(OC)c2)C=C(C(=O)OC)C1c1cccs1`: the inhibition is 59.2% (active).
Take `CCOC(=O)CN/C=C(\C#N)c1ccc(F)cc1`: the inhibition was 1.52%.
As for `CC1CC(C)CN(C(=O)CSc2ccsc2[N+](=O)[O-])C1` (centres undefined), the figure is 1.9%; as for `CCN(/N=C/c1ccccc1)c1cc(=O)n(C)c(=O)[nH]1`, 1.47%; as for `C[C@@H]1C[C@@H]2O[C@H]2/C=C\C=C\C(=O)Cc2c(Cl)c(O)cc(O)c2C(=O)O1`, 41.3% (active).
For `COc1ccc(N2C(=O)CC(SC(C)C)C2=O)cc1` (centres undefined), the inhibition is 2.11%.
Take `CC(CC(=O)O)CC(=O)NNC(=O)c1cccc(Br)c1` (centres undefined): the inhibition is -8.27%.
Next, `Cc1nc(CN2CCN(C(=O)CCc3nnc(Cc4c[nH]c5ccccc45)o3)CC2)cs1`: 0.65%; `CCCCn1c(O)c(N=NC(=O)Cn2c(C(F)(F)F)nc3ccccc32)c2ccccc21`: -1.73%.
`Cc1ccc(CN(C)CC(=O)Nc2cccc([N+](=O)[O-])c2)o1`: the inhibition is 8.85%.
As for `CCOc1cc(NC(=O)c2ccccn2)c(OCC)cc1NC(=O)c1ccc(OC)cc1`, the figure is 3.8%.
Next, `OCCC1CN(Cc2cccc(O)c2)CCN1CCc1ccccc1` (centres undefined): 8.18%; `Clc1ccc2nc(CSc3ccccc3)cn2c1`: 35.4% (active); `COc1ccc2c(CC(=O)OCC(=O)Nc3ccccc3[N+](=O)[O-])coc2c1`: 0.3%.
For the compound `S=C(Nc1ccc(Br)cc1Cl)N1CCC2(CC1)OCCO2`, the inhibition was -18.2%.
On to `O=C(CN1CCN(c2ccccn2)CC1)N1CCc2ccccc21`, for which the inhibition was -3.17%.

These data come from PubChem BioAssay AID920 (The Scripps Research Institute Molecular Screening Center, 2007).
